CaV13 FRET inh = Primary screen for inhibitors of IQ motif and Ca2+-dependent inactivation inhibitor domain binding in CACNA1D, Förster resonance energy transfer in living cells, …. HEK cells, CFP/YFP FRET ICDI-IQ, plate reader, 10 min; percent FRET-ratio fall versus neutral wells. inhibition, % at 12.3 µM. hit rate 0.098% among 340,000. AID 743397;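 active = mean replicate inhibition of at least 30% and at least 1% of replicates passing that level; inconclusive = only one of the two criteria is met; inactive = neither criterion is met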
ERAP1 inh = inhibitors of human ERAP1 aminopeptidase; Q9NZ08; recombinant ERAP1, Leu-AMC fluorescence, 60 min; inhibition, % at 10.7 µM; hit rate 0.15% among 340,000;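 active = mean replicate inhibition of at least 30%, or all replicates individually reaching that 30% level; inactive = mean below 30% and not every replicate reaching it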
Target sequence (Q9NZ08 whole entry, looked up): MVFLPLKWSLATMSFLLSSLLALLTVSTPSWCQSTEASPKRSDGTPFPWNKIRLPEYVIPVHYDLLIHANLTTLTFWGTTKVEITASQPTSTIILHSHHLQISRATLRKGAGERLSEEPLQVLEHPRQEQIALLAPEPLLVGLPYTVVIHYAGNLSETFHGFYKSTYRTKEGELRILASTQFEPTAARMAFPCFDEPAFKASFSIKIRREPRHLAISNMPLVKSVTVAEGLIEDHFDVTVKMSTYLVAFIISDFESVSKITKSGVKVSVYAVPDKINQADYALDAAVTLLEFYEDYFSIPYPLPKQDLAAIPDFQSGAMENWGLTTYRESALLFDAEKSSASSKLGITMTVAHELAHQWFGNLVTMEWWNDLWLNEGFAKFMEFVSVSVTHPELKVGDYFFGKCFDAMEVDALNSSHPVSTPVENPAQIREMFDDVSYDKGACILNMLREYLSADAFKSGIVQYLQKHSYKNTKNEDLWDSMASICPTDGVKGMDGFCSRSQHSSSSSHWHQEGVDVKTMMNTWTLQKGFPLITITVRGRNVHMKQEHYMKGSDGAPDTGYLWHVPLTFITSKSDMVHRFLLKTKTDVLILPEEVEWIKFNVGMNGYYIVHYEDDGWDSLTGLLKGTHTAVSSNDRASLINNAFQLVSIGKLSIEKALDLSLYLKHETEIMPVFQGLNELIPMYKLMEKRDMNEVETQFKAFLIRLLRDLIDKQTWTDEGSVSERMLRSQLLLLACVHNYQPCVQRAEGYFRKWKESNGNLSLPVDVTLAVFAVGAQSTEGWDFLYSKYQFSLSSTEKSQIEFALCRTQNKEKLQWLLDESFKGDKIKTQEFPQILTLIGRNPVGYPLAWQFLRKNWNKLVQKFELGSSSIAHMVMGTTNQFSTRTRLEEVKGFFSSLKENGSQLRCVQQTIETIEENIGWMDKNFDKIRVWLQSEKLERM
GSIS activator = GLuc luminescence reporter in INS-1E cells, primary screen for activators of glucose-dependent secretion of insulin. activation, % at 16.6 µM. INS-1E GLuc reporter insulin secretion, 2-3 h. hit rate 0.61% among 370,000. AID 743287;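 active = lowest replicate activation of at least 40%, so every replicate reaches that level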
PGC1a acetyl inh = PGC1a acetylation modulation, inhibitor mode. AID 651687. inhibition, % at 15.6 µM. hit rate 0.17% among 350,000. U2OS PGC1a acetylation, AlphaScreen anti-acetyl-lysine; with virally co-expressed GCN5 acetyltransferase;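 active = every replicate shows inhibition of at least 40%; inconclusive = mean inhibition at least 40% but some replicate below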
Ecoli rRNA inh = selective bacterial rRNA inhibition in E. coli; E. coli WT GFP vs humanized-ribosome RFP mutants, fluorescence, 24 h; hits give low values; DMSO median 0, no signal -100; GFP signal change (wild-type ribosome), % (test concentration not listed); hit rate 1.6% among 350,000;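 active = significant combined selectivity score with lowered wild-type GFP, culture density cut under 30%, mutant RFP and density less affected; inactive = any of these conditions unmet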
DENV2 CPE rescue = inhibitors of DENV2 cytopathic effect; hit rate 1.7% among 350,000; DENV2-infected cells, cytopathic effect rescue, plate reader; CPE inhibition, % at 9.99 µM; AID 651640; in the data active = CPE inhibition above about 20%, passing the limit was not always enough; inconclusive = no clear call, values can overlap the other calls; tested in BHK-21 cells
Hits are given with their value; . = inactive; ? = inconclusive; / = no result shown; + = active, no number; ! = not active in a repeat. Hits are enriched below; roughly 3.2% of the tested compounds scored in any of these assays.

SMILES	CaV13 FRET inh	ERAP1 inh	GSIS activator	PGC1a acetyl inh	Ecoli rRNA inh	DENV2 CPE rescue
Cc1noc(C)c1S(=O)(=O)Nc1ccc2c(c1)CC(=O)N([C@@H](C)CO)C[C@H](C)[C@H](CN(C)Cc1ccc3c(c1)OCO3)O2	/	.	.	.	.	.
C/C(=N\Nc1ccc(C(=O)O)cc1)c1ccc2c(c1)Nc1ccccc1S2	.	.	.	.	-45	.
CC(=O)N1[C@@H]2c3ccc(/C=C/c4ccccc4)c(=O)n3C[C@H]1[C@H](CO)[C@H]2C(=O)N(C)C	/	91	.	/	.	.
O=C(Cc1cn(Cc2ccccc2)c2ccccc12)Nc1ccc(Oc2cccnc2)cc1	.	.	/	/	.	49
COc1ccc2c(c1)OC[C@H]1[C@H]2N2C(=O)c3ccc(F)cc3NC(=O)[C@@]2(C)[C@H]1c1ccccc1	.	.	.	.	.	54.6
C=CCOc1c(Br)cc(C2C3=C(CCCC3=O)N(C)C3=C2C(=O)CCC3)cc1OCC	.	.	.	/	-34.2	/
O=S1(=O)CC(N2CCN(Cc3ccccc3F)CC2)CN1Cc1cn(Cc2cccc(Cl)c2)nn1 (stereo unspecified)	.	/	.	/	-24.2	.
CN1C(=O)c2cc(NC(=O)c3ccc(C(F)(F)F)cc3)ccc2OC[C@H]2O[C@H](CC(=O)O)CC[C@@H]21	/	.	.	.	.	.
CCCOc1ccc(C(=O)C(CN2CCCC2)c2ccccc2)cc1 (stereo unspecified)	.	.	.	/	.	.
CC1=CC(C)(C)N(C(=O)CSc2nnc(N)s2)c2cc(C)c(C)cc21	.	/	.	.	/	/
CCCCc1ccc(NC(=O)COc2ccc(C(=O)Nc3ccccc3OCC)cc2)cc1	.	/	71.0	.	/	/
O=C1N[C@H](c2ccccc2)COCc2cnnn2CC[C@H]1Cc1ccc(-c2ccccc2)cc1	/	/	.	/	.	/
Cc1ccccc1CC1(CO)CCCN(Cc2nc(-c3cccs3)oc2C)C1 (stereo unspecified)	.	.	.	/	-25	.
COc1ccc(S(=O)(=O)N(C)C[C@@H]2Oc3c(NC(=O)c4nc5ccccc5s4)cccc3C(=O)N([C@@H](C)CO)C[C@@H]2C)cc1	/	.	.	.	.	.
O=C(C[C@@H]1CC[C@H](NC(=O)C2CC2)[C@H](CO)O1)NCCCN1CCOCC1	/	.	.	.	.	.
COc1cccc(CN(C)C[C@@H]2OCc3ccccc3-c3c(n(C)c4ccccc34)C(=O)N([C@@H](C)CO)C[C@H]2C)c1	.	.	.	.	.	49!
C[C@@H]1CN([C@H](C)CO)C(=O)Cc2cc(NC(=O)CCCCCC(=O)Nc3ccccc3N)ccc2O[C@@H]1CN(C)Cc1ccc(C(F)(F)F)cc1	/	.	.	.	.	81
O=C(N/N=C/c1ccco1)c1cc([N+](=O)[O-])cc([N+](=O)[O-])c1	/	.	.	/	.	.
COc1ccc(N(C(=O)CSCC(=O)Nc2cc(C)on2)C(C(=O)NC2CCCCC2)c2ccc(O)c(O)c2)cc1 (stereo unspecified)	.	.	.	/	-18.1	.
C[C@@H]1CN([C@H](C)CO)S(=O)(=O)c2ccc(C#Cc3ccccc3F)cc2O[C@H]1CN(C)C	/	.	.	.	.	.
COc1c(OC(C)=O)ccc(/C=C/c2ccc3cccc(OC)c3n2)c1[N+](=O)[O-]	.	/	.	/	/	/
CC(=O)N1CC2(C1)[C@H](c1ccc(-c3ccc(F)cc3)cc1)[C@H](CO)N2C(C)=O	/	.	.	.	.	82.5
Cc1ccc(Cc2c(-c3ccc(Cl)cc3)nc3cc(C)c(Br)c(C)n23)cc1	.	.	/	.	.	.
C[C@H](CO)N1C[C@H](C)[C@@H](CN(C)C(=O)Nc2ccc3c(c2)OCO3)Oc2ncc(-c3cncnc3)cc2C1=O	/	.	.	.	.	.
COc1ccccc1CNC(=O)CSCc1cnn(-c2ccccc2)c1-n1cccc1	.	/	/	.	/	/
SMILES	CaV13 FRET inh	ERAP1 inh	GSIS activator	PGC1a acetyl inh	Ecoli rRNA inh	DENV2 CPE rescue
Cc1ccc2c(c1)N(Cc1ccccc1)C(=O)C(C)S2 (stereo unspecified)	.	.	.	.	.	.
Cc1noc(C)c1S(=O)(=O)Nc1ccc2c(c1)C(=O)N([C@@H](C)CO)C[C@@H](C)[C@H](CN(C)S(=O)(=O)c1ccccc1)OCCCC[C@@H](C)O2	/	.	.	.	.	94
COc1ccc(N(CC(=O)NC2CCCCC2)C(=O)CNC(=O)c2cccs2)cc1	.	.	.	.	.	.
Cc1ccc(O)c(-c2cc(C(=O)Nc3ccc(S(=O)(=O)Nc4nccc(C)n4)cc3)[nH]n2)c1	.	.	.	.	-29	.
N#Cc1cnn(-c2ccc([N+](=O)[O-])cc2[N+](=O)[O-])c1N	.	.	.	.	-7.5	.
CCOC(=O)C1=C(C)NC(C)=C(C(=O)OCC)C1/C=C/c1ccccc1	.	.	.	.	.	.
COc1ccc(C(=O)C(CN2CCOCC2)c2ccccc2)cc1 (stereo unspecified)	.	.	.	.	-50	.
COc1ccc(NC(=O)Nc2cccc3c2O[C@@H](CN(C)S(=O)(=O)c2ccccc2)[C@H](C)CN([C@@H](C)CO)C3=O)cc1	/	.	.	.	.	.
CCOC(=O)c1nc2nc(-c3cccs3)cc(C(F)(F)F)n2n1	.	/	63.4	.	/	/
CN1CCN(C(=O)CCN2C(=O)/C(=C\c3ccccc3F)SC2=S)CC1	.	.	.	.	.	.
COc1ccc(CN(C)CC(O)COc2ccc(-c3ccccc3)cc2)cc1OC (stereo unspecified)	.	.	.	/	.	.
COc1cccc(N2CCN(C(=O)CCSCc3ccccc3F)CC2)c1	.	.	.	/	-34.9	/
COc1ccc2cc(C(=O)C3CCCN(Cc4ccccn4)C3)ccc2c1 (stereo unspecified)	.	.	.	.	.	/
CCCNC(=O)C[C@H]1CC[C@@H]2[C@H](COc3ccc(NC(=O)NCCC)cc3C(=O)N2C)O1	/	.	.	.	.	.
O=C(Nc1cccc(Cl)c1)Nc1nc(-c2ccc(Cl)cc2)cs1	.	/	128	.	/	/
Cc1csc2ncnc(N3CCN(C(=S)Nc4ccc(C(F)(F)F)cc4)CC3)c12	.	/	.	.	.	.
COCC(=O)N1CC(=O)N2[C@H](CO)[C@H](c3ccc(C#Cc4cccc(OC)c4)cc3)[C@@H]2C1	/	.	.	.	.	40.3
CN(C)C(=O)C[C@H]1CC[C@H]2[C@@H](COC[C@H](O)CN2CC2CC2)O1	/	.	.	.	.	.
COc1ccc(C(=O)NCCNc2nc3ccc(C)cc3cc2C#N)cc1	.	.	.	/	.	.
O=C(O)c1ccccc1NS(=O)(=O)c1ccc(NN=Cc2ccc(F)cc2)c([N+](=O)[O-])c1	/	/	/	.	/	/
O=C(NC1CCCC1)N1CC2(C1)[C@H](c1ccccc1)[C@H](CO)N2S(=O)(=O)Cc1ccccc1	/	.	.	.	.	.
CCN(C(=O)c1cnc(NC(C)C)cc1C(F)(F)F)c1ccc(Cl)cc1Cl	.	.	.	/	-22.8	?

Assay outcomes: PubChem, Broad Institute
